PubChem BioAssay (EPA / NIEHS)
The source made the active and inactive calls. Rule for the calls: active = hit-call score of the fitted dose curve at least 0.9, where 1 is the maximum; inactive = score below 0.9.

These molecules were tested on ATP-citrate lyase (ACLY), ACLY (gene 47) (assay: LTEA_HepaRG_ACLY: Life Technologies and Expression Analysis (LTEA) Assay for ATP-citrate lyase (ACLY) using HepaRG (AID 2283466)). Settings: mRNA level, 48 h; actives raise or lower the signal.
Experimental: LTEA_HepaRG is a cell based, multiplexed-readout assay that uses HepaRG, a human liver cell line, with measurements taken at 48 hours after chemical dosing on a 96-well plate.LTEA_HepaRG_ACLY is one of 102 assay component(s) measured in the LTEA HepaRG cell culture assay. It is a marker of Steatosis.Data from the assay component LTEA_HepaRG_ACLY was analyzed into 1 endpoint. This assay endpoint, LTEA_HepaRG_ACLY, was analyzed with bidirectional fitting relative to DMSO as the negative control and baseline of activity. Using a type of inducible reporter, measures of mRNA induction for gain or loss-of-signal activity can be used to understand regulation of transcription factor activity. To generalize the intended target to other relatable targets, this assay endpoint is annotated to the lyase intended target family, where the subfamily is steatosis.
A total of 1060 chemcials from the ToxCast library were tested in eight-point concentration-response experiments. Cell culture and cytotoxicity assays were conducted at Thermo Fisher Scientific's Custom Services facility (Madison, WI). A single lot of human HepaRG cells (Thermo Fisher Scientific, Frederick, MD) was used for the cell culture experiments. 96-well format collagen type I coated plates of human HepaRG cells were prepared using established methods. Briefly, cryopreserved HepaRG cells were thawed, plated at a density of approximately 100,000 cells/well in HepaRG Thaw, Plate, and General Purpose media (HPRG770, Thermo Fisher Scientific), and incubated for 48 hours. 0.5% DMSO was selected as vehicle control to balance the requisite need of DMSO in HepaRG cultures to maintain differentiation (for example, baseline metabolism, proportions of hepatocytes vs. cholangiocytes), while enabling further hepatic receptor pathway activation (for example, PXR and CAR) in response to chemical exposure. 48 hours after plating, the culture medium was replaced with HepaRG Serum-Free Incudtion Media. Cells were exposed to each test chemical in duplicate and maintained in CO2 incubators for another 48 hours. Chemical plates were thawed to room temperature and 200x concentrations of treatment groups were prepared. 8-point conentration-reponse curves were made with the highest exposure at 100 uM, followed by half-log dilutions, all in 0.5% DMSO. Each test plate contained variouse controls, induction positive controls (1mM phenobarbital), cytotoxicity positive controls ([…] aflatoxin B1), vehicle controls (0.5% DMSO), and total lysis controls (0.5% DMSO). Cell morphology images were taken using an Essen IncuCyte FLR automated microscope, with six 96-well plates imaged in about 24 minutes. Images were captured and exported and JPEG files. Spent culture media was transfered to black-well plates for the LDH assay, and remaining media was sorted at -80 C for later use. Cells were treated with RLT buffer and frozen until shipped for gene expression analysis. Total RNA was isolated from the cell suspension in 75 uL of Buffer RLT (Qiagen, Germantown, MD 20874) by Quintiles/Expression Analysis (Durham, NC) using a custom isolation procedure. Total RNA from each plate well was transferred to a preamplification plate. Fluidigm's 96.96 Dynamic ArrayTM (Fluidigm, Amsterdam, the Netherlands) technology was used for gene expression analyses by quantitative reverse transcription polymerase chain reaction (qRT-PCR, performed by Quintiles/Expression Analysis, Durham, NC)89. Standard TaqManTM Assays (Applied Biosystems/ThermoFisher Scientific, Foster City, CA) were used to assess the expression of 93 genes selected based on their selectivity and sensitivity to important hepatic receptors known to be modulated by environmental chemicals; importance in human hepatocyte functionality; and hepatotoxicity. […]

SMILES	outcome	AC50
N#CC(Br)(Br)C(N)=O	inactive	
c1ccc2c(c1)oc1ccccc12	inactive	
O=C(Oc1ccc(Br)cc1)N1CCN2CCC1CC2		73.5 µM (active)
Cc1ccc([N+](=O)[O-])cc1	inactive	
CC(C)(O)c1cnn2c(-c3ccc(F)c(-c4c(F)cccc4C#N)c3)cnc2n1	inactive	
[O-][Cl+]O	inactive	
c1ccc(NNc2ccccc2)cc1	inactive	
Brc1ccc(Oc2ccccc2)cc1	inactive	
O=C(Nc1ccccc1)c1ccccc1I	inactive	
Clc1ccc(C(c2ccc(Cl)cc2)C(Cl)(Cl)Cl)cc1	inactive	
c1ccc(N=Nc2ccccc2)cc1	inactive	
CC(C)N(Cc1ccccc1)C(=O)C(C)(C)C	inactive	
CC(O)CCO (stereo not given)	inactive	
[As]#[In]	inactive	
O=C1CCCO1	inactive	
O=[N+]([O-])C(Br)(CO)CO	inactive	
CCCCCCCCn1sccc1=O	inactive	
O=Cc1ccco1	inactive	
CN(C)c1ccc(C(=O)c2ccc(N(C)C)cc2)cc1	inactive	
Cn1cc(-c2ccccc2)c(=O)c(-c2cccc(C(F)(F)F)c2)c1	inactive	

SMILES	outcome	AC50
CCC[CH2][Sn]([Cl])([CH2]CCC)[CH2]CCC	inactive	
COc1cc(C=O)cc2c1[C@H](COC(N)=O)[C@]1(OC(C)=O)ON2C[C@H]2[C@@H]1N2C(C)=O	inactive	
Oc1ccccc1Cl	inactive	
Clc1ccccc1Cl	inactive	
CCCCC(CC)COC(=O)c1ccc(C(=O)OCC(CC)CCCC)c(C(=O)OCC(CC)CCCC)c1 (stereo not given)	inactive	
Nc1ccc(N=Nc2ccccc2)cc1		13.3 µM (active)
CCC(C)c1ccc(O)cc1 (stereo not given)	inactive	
Cc1ccc(N=C=O)cc1N=C=O		12.5 µM (active)
N#CC(Br)Br	inactive	
CCCCOC(=O)c1ccccc1C(=O)OCc1ccccc1	inactive	
O=C(O)C1C2CCC(O2)C1C(=O)O (stereo not given)	inactive	
CN(C)[C@@H]1C(=O)C(C(N)=O)=C(O)[C@@]2(O)C(=O)C3=C(O)c4c(O)cccc4[C@@](C)(O)[C@H]3C[C@@H]12	inactive	
COP(=S)(OC)SCN1C(=O)c2ccccc2C1=O	inactive	
CCN(CC)N=O	inactive	
OCCCl	inactive	
Nc1ccc(Cl)cc1N	inactive	
COC(=O)Nc1nc2ccccc2[nH]1	inactive	
OCCOCCO	inactive	
CCCCCCCCOC(=O)c1ccc(C(=O)OCCCCCCCC)c(C(=O)OCCCCCCCC)c1	inactive	
O=P(OCCCl)(OCCCl)OCCCl	inactive	
